This note sets out measurements from PubChem BioAssay (Tox21).

The target in assay [1] is Thyrotropin-releasing hormone receptor (Homo sapiens) (UniProt P34981). The assay can be described thus: qHTS assay to identify small molecule agonists of the thyrotropin-releasing hormone receptor (TRHR) signaling pathway (AID 1346891; calls by dose curve; also: series mostly up to about 58 µM). In short, it runs like this:
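HEK293 cells expressing TRHR plated 18 h at 37 C/5% CO2, calcium dye-loaded 2 h at 37 C, then compound added (agonist mode); kinetic calcium fluorescence read 3 min at 1 s intervals; 15 concentrations in triplicate.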

Assay [2] can be described thus: Human pregnane X receptor (PXR) small molecule agonists, qHTS cell viability counter screen (AID 1346977). Also: nearly all actives have a fitted effect of over 50% in size. In short, it runs like this: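 PXR-Luc HepG2 cells (2,000/well, 5% charcoal-stripped FBS) preincubated 5 hr, then exposed to compounds 24 hr at 37 C. Viability read in the same wells by CellTiter-Fluor fluorescence, reagent added at 23 hr, 1 hr incubation.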
On the technique in general: In qHTS, concentration-response curves come from the screen itself.

The nature of assay [3]: Caspase-3/7 induction in HepG2 cells by small molecules, qHTS assay (AID 1346978). Also: nearly all actives have a fitted effect of over 15% in size. In short, it runs like this:
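Wild-type HepG2 cells (2,000/well) were settled 5 h at 37 C, 5% CO2, then exposed to compounds in DMSO for 17 h. Caspase-3/7 activity was read by luminescence 30 min after adding Caspase-Glo 3/7 reagent at room temperature.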

Assay [4] is described as follows: Caspase-3/7 induction in CHO-K1 cells by small molecules, qHTS assay (AID 1346980). Also: nearly all actives have a fitted effect of over 15% in size. In short, it runs like this: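 Wild-type cells were seeded at 1,500 per well and settled 5 hr at 37 C, 5% CO2, then exposed to DMSO-dissolved compounds for 17 hr. Caspase-Glo 3/7 reagent was added, and luminescence was read after 30min at room temperature.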
A short description of assay [5]: Caspase-3/7 induction in HepG2 cells by small molecules, qHTS cell viability counter screen (AID 1346981). Also: series mostly up to about 92 µM; nearly all actives have a fitted effect of over 30% in size. Put shortly:
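HepG2, WT, 2,000 cells/well; 5 hr pre-incubation 37 C/5% CO2; compound pin-transferred from DMSO; 16 hr exposure; CellTiter-Fluor, 1 hr; fluorescence read.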

The target of assay [6] is Nuclear receptor subfamily 1 group I member 2 (Homo sapiens) (UniProt O75469). The assay can be described thus: Human pregnane X receptor (PXR) small molecule agonists, qHTS assay (AID 1346982). Also: nearly all actives have a fitted effect of over 35% in size. Put shortly: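 Luciferase signal from ONE-Glo (30 min, room temperature) measured activation of hPXR-driven CYP3A4 reporter expression in PXR-Luc HepG2 cells treated with compounds for 24 hr at 37 C.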
Nuclear receptor subfamily 1 group I member 2 (Homo sapiens), sequence (O75469 whole entry, looked up): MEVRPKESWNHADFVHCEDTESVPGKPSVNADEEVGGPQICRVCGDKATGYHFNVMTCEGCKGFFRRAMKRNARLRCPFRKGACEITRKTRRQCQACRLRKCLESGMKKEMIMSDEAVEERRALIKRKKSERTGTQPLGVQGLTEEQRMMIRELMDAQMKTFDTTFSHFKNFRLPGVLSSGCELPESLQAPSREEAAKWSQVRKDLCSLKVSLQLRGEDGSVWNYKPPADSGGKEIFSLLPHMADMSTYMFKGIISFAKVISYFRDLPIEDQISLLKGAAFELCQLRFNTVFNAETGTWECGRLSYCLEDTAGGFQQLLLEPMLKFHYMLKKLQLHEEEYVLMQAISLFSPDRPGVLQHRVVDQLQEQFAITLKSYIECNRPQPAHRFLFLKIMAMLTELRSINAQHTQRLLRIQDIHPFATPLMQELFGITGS

The target of assay [7] is Cytochrome P450 2D6 (Homo sapiens) (UniProt P10635). The assay can be described thus: Cytochrome P450 Family 2 Subfamily D Member 6 (CYP2D6) small molecule antagonists: luciferase reporter qHTS assay (AID 1671196). Also: series mostly up to about 120 µM; nearly all actives have a fitted effect of over 50% in size. Put shortly: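 Read-out is luminescence from luciferin formed by CYP2D6 turnover of a proluciferin substrate, recorded as relative luminescence units. Reactions ran 1 h at room temperature after NADPH regeneration solution was added.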
Cytochrome P450 2D6 (Homo sapiens), sequence (P10635 whole entry, looked up): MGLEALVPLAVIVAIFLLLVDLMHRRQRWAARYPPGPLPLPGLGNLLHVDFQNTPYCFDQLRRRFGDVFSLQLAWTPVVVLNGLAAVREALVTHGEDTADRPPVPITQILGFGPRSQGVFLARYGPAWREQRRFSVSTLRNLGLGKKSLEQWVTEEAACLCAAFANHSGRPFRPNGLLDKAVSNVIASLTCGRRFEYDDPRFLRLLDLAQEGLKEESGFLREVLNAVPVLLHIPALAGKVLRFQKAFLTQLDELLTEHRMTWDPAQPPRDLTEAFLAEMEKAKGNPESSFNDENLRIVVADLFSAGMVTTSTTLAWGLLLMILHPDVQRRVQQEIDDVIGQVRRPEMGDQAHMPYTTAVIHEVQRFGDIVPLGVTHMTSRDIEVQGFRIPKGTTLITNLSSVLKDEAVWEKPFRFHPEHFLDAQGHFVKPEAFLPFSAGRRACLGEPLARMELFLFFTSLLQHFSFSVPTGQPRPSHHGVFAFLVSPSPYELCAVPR

Assay [8] concerns the target Cytochrome P450 2C9 (Homo sapiens) (UniProt P11712). Kind of assay: Cytochrome P450 Family 2 Subfamily C Member 9 (CYP2C9) small molecule antagonists: luciferase reporter qHTS assay (AID 1671198). Also: nearly all actives have a fitted effect of over 50% in size. Also: potency is read from the fitted curve at half-maximal effect. As to activity change, negative = inhibition: series mostly up to about 120 µM. Put shortly: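 CYP2C9 activity was measured with a P450-Glo proluciferin substrate. Enzyme–substrate mix was held with compound for 10 min at room temperature, then NADPH regeneration solution was added for 1 h at 37C. Luciferin product was read as luminescence.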

Assay [9] concerns the target Cytochrome P450 1A2 (Homo sapiens) (UniProt P05177). The assay can be described thus: Cytochrome P450 Family 1 Subfamily A Member 2 (CYP1A2) small molecule antagonists: luciferase reporter qHTS assay (AID 1671199). Also: nearly all actives have a fitted effect of over 50% in size. Also: potency is read from the fitted curve at half-maximal effect. As to activity change, negative = inhibition: series mostly up to about 120 µM. In short, it runs like this:
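P450-Glo CYP1A2, 1536-well qHTS: enzyme/proluciferin substrate + cpd (DMSO), 10 min RT; NADPH regen, 1 h RT; detection reagent, 20 min; luminescence, RLU.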
On the technique in general: A reporter such as luciferase makes a cellular process visible.

The target in assay [10] is Voltage-gated inwardly rectifying potassium channel KCNH2 (Homo sapiens) (UniProt Q12809). Kind of assay: Human Ether-a-go-go-Related Gene (hERG) channel small molecule antagonists: fluorescence cell-based qHTS assay (AID 1671200). Put shortly:
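hERG-U2OS cells plated overnight at 37 C, loaded with FluxOR II dye 1 h at RT in dark; after 10 min, thallium stimulus added. Fluorescence (480/540 nm) read kinetically for 2 min at 1 s intervals.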
In general terms: Block of hERG is tested as a sign of cardiac risk.

Assay [11] addresses Cytochrome P450 3A4 (Homo sapiens) (UniProt P08684). Kind of assay: Cytochrome P450 Family 3 Subfamily A Member 4 (CYP3A4) small molecule antagonists: luciferase reporter qHTS assay (AID 1671201). Put shortly:
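P450-Glo CYP3A4 luminescent assay: compounds preincubated 10 min at room temperature with enzyme and proluciferin substrate, NADPH regeneration added, 1 h room-temperature reaction, stopped with luciferin detection reagent; luminescence read after 20 min. Ketoconazole positive control.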

A short description of assay [12]: Caspase-3/7 induction in CHO-K1 cells by small molecules, qHTS cell viability counter screen (AID 1346979). Also: nearly all actives have a fitted effect of over 35% in size. In short, it runs like this: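 Wild-type CHO-K1 cells (1,500/well) treated with compound after 5 h plating; after 16 h at 37C, viability read as CellTiter-Fluor fluorescence following 1 h reagent incubation, in the same wells as the caspase read.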
Assay [13] has as its target Nuclear receptor subfamily 1 group I member 2 (Rattus norvegicus) (UniProt Q9R1A7). Kind of assay: Rat pregnane X receptor (rPXR) activation by small molecules, qHTS assay (AID 1346983). Also: nearly all actives have a fitted effect of over 20% in size. Conditions: rPXR luciferase reporter cells, One-Glo luminescence, 24 h; max activation: stronger effect = higher value. Put shortly:
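Cell-based rPXR luciferase reporter assay, 2,000 cells per well, rested 5hr at 37 C before compound addition in DMSO, then 24 hr at 37 C. One-Glo reagent was added and luminescence read after 30 min at room temperature.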

The target of assay [14] is Nuclear receptor subfamily 1 group I member 2 (Homo sapiens) (UniProt O75469). Kind of assay: CYP3A4 induction through human pregnane X receptor (PXR) by small molecules, qHTS assay (AID 1346984). Also: nearly all actives have a fitted effect of over 40% in size. Put shortly: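 Luminescence readout: luciferase signal after One-Glo (30 min, room temperature), following 3 h at 37C with 3uM final Luciferin-IPA P450 substrate. Cells were DPX-2 (HepG2, PXR/CYP3A4-luc co-transfected) dosed for 24 h.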

The target is the same in assay [15]. Kind of assay: Human pregnane X receptor (PXR) activation by small molecules, qHTS assay (AID 1346985). Also: nearly all actives have a fitted effect of over 40% in size. Put shortly:
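DPX-2 cells (HepG2 co-transfected with a PXR response element and a CYP3A4-promoter luciferase construct) were seeded at 2,000 per well, rested 5 hr at 37C, then exposed to DMSO-dissolved compounds for 24 hr. Activation was read as luciferase luminescence.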

The target of assay [16] is Cytochrome P450 2C19 (Homo sapiens) (UniProt P33261). The assay can be described thus: Cytochrome P450 Family 2 Subfamily C Member 19 (CYP2C19) small molecule antagonists: luciferase reporter qHTS assay (AID 1671197). Also: nearly all actives have a fitted effect of over 65% in size. Also: potency is read from the fitted curve at half-maximal effect. As to activity change, negative = inhibition: series mostly up to about 120 µM. Put shortly:
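P450-Glo CYP2C19 system: enzyme-substrate mix with compound 10 min at room temperature, then NADPH regeneration solution, 1 h at 37C. Proluciferin-to-luciferin conversion detected by luminescence after 20 min with detection reagent; ketoconazole as positive control.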

A number with no mark means an inactive call. Records with an inconclusive call do not appear. Activity calls are given as the source filed them. Unless noted, calls follow the shape of the dose curve; as a rule, active = well fitted curve in the direction sought with a large enough effect in the repeat runs; inconclusive = weak or mixed curves; inactive = no such curve, though single readings can be large; an effect the other way counts as inactive or inconclusive.
% is scaled to controls: 0 for no effect and ±100 for the full control effect.

Voltage-gated inwardly rectifying potassium channel KCNH2 (Homo sapiens), sequence (Q12809 whole entry, looked up): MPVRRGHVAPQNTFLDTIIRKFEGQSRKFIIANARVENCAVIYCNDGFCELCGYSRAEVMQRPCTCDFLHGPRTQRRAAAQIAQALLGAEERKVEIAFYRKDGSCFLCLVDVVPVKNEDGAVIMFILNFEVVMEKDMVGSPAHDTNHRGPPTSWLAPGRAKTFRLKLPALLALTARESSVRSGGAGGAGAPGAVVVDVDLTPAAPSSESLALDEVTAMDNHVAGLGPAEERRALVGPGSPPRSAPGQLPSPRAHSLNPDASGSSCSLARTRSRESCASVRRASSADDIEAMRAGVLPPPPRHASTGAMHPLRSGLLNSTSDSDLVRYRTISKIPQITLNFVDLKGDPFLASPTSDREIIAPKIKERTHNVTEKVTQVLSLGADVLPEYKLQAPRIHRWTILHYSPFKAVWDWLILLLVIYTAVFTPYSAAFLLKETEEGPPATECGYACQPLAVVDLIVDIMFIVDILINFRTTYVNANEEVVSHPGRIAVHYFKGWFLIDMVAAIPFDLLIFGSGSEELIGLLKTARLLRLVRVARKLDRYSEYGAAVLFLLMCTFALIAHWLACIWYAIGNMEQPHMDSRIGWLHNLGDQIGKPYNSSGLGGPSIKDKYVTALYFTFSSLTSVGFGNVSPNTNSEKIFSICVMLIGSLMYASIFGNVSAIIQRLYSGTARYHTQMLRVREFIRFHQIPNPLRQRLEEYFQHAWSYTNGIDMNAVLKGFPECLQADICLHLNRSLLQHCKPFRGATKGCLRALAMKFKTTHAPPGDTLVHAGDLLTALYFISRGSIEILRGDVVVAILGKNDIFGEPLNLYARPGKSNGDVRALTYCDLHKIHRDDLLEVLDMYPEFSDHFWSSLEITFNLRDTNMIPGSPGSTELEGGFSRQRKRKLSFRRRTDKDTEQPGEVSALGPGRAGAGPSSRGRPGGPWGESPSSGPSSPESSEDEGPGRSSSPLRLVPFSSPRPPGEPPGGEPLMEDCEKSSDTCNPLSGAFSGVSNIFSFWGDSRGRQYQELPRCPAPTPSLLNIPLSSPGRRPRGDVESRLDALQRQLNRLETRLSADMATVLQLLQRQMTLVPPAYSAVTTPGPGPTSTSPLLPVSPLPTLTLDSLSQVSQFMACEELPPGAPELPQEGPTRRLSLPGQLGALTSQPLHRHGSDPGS
Cytochrome P450 2C19 (Homo sapiens), sequence (P33261 whole entry, looked up): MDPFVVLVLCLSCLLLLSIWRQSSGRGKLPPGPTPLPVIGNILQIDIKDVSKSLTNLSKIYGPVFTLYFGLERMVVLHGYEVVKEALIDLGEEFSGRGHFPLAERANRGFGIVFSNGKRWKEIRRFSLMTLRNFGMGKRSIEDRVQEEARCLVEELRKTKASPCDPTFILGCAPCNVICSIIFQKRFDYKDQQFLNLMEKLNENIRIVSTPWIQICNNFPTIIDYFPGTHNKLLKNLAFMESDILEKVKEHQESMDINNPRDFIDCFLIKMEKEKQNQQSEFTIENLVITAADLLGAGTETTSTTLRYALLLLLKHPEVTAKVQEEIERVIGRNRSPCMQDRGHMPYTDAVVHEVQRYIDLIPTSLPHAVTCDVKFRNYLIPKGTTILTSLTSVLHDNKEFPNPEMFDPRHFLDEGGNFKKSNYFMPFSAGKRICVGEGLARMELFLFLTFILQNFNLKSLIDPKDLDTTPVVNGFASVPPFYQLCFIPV
Cytochrome P450 3A4 (Homo sapiens), sequence (P08684 whole entry, looked up): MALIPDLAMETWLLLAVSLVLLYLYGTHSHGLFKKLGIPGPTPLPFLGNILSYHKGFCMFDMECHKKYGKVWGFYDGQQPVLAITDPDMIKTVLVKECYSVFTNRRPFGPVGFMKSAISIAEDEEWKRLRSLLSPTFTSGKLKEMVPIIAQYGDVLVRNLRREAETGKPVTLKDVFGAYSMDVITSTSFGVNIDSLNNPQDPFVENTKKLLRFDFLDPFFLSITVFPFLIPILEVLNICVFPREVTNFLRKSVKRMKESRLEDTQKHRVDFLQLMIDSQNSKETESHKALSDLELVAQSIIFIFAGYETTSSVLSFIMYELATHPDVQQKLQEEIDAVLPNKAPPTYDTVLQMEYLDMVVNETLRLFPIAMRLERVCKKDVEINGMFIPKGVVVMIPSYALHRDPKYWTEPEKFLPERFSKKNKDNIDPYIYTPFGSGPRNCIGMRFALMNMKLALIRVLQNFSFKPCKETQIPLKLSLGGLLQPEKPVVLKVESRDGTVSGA
Cytochrome P450 2C9 (Homo sapiens), sequence (P11712 whole entry, looked up): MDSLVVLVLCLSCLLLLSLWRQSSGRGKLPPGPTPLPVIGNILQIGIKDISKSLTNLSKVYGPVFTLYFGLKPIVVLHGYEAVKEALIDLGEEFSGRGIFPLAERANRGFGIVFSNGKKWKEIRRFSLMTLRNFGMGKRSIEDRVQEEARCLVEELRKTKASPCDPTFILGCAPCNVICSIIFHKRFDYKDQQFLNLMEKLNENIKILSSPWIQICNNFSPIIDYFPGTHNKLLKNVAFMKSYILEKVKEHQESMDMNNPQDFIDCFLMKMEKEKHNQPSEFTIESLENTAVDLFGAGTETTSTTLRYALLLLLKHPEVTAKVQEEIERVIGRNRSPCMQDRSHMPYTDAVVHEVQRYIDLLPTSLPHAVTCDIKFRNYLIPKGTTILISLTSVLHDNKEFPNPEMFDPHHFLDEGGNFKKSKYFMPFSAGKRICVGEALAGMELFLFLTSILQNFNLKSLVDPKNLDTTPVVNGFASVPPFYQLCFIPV
Cytochrome P450 1A2 (Homo sapiens), sequence (P05177 whole entry, looked up): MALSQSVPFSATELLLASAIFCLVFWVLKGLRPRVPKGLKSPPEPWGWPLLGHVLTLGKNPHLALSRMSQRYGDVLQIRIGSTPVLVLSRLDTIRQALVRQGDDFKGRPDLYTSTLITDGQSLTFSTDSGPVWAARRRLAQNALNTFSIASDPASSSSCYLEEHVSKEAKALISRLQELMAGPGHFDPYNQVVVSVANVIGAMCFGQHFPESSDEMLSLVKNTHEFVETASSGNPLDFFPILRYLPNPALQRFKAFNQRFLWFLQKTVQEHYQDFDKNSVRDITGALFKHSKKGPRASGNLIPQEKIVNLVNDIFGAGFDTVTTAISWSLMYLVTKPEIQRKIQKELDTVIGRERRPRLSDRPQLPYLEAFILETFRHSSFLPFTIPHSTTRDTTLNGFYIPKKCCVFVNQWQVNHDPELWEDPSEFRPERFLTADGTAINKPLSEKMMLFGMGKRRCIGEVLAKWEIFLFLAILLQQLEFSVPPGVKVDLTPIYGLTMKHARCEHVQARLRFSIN
Thyrotropin-releasing hormone receptor (Homo sapiens), sequence (P34981 whole entry, looked up): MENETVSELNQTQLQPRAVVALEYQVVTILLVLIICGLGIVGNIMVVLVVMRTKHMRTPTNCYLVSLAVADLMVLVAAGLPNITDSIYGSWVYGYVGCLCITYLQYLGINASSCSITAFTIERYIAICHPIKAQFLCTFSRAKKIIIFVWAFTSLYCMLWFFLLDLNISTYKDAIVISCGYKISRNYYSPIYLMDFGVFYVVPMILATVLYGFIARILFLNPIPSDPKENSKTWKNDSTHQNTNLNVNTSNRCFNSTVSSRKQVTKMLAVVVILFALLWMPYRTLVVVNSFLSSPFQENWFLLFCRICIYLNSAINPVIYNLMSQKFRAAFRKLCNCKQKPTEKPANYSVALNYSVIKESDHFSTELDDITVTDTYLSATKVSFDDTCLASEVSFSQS
Nuclear receptor subfamily 1 group I member 2 (Rattus norvegicus), sequence (Q9R1A7 whole entry, looked up): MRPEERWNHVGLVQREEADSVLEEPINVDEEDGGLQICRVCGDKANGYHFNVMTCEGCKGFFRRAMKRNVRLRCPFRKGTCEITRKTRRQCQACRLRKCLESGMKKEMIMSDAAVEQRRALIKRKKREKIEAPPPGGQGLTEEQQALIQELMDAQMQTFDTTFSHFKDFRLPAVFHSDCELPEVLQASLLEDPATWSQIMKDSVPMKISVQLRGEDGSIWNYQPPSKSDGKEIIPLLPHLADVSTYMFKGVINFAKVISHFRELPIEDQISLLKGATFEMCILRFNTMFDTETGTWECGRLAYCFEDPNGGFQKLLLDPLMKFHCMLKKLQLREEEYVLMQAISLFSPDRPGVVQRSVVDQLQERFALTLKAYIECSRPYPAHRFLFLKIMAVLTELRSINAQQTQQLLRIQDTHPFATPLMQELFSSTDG

As to `O=C(O)c1ccc(O)cc1O`, the call in [1] and in assay [4] was inactive. Also, the Potency result in assay [2], in assay [3], in assay [5], in assay [6], in [7] and in assay [8] was “inactive” each time. The Potency result in assay [9], in [10] and in assay [11] was “inactive” in each case.
With `O=C(O)CCCc1c[nH]c2ccccc12`, the molecule was called inactive in [1] and in assay [4]. The Potency result in assay [2], in [3], in assay [5], in [6], in [7] and in assay [8] was “inactive” in each case. Moreover, the Potency result in assay [9], in assay [10] and in assay [11] was “inactive” each time.
In the case of `c1ccc2sc(SSc3nc4ccccc4s3)nc2c1`, the activity change, negative = cytotoxicity in assay [2] is 14.6% [at 19 µM]; in [12], 8.61% [at 19 µM]; in assay [5], 0.175% [at 19 µM]. The caspase activation in assay [3] was 1.15% [at 19 µM]. Besides, the caspase-3/7 activation in assay [4] was -0.79% [at 19 µM]. Besides, the activation in [6] is 0% [at 19 µM]. Besides, the max activation in [13] was -4.43%. Besides, the Potency entry in assay [14] and in assay [15] was “inactive” each time. The Potency in assay [16] was 4.77 µM (active); in [8] it was 9.52 µM (active). Moreover, the figures for the activity change, negative = inhibition in assay [9] and in assay [10] were -16.1% [at 23.6 µM] and 5.4% [at 15.8 µM], respectively.
Take `CC(=O)C(C)=O`: the Potency entry in assay [2], in [3], in [12], in assay [5], in [6] and in assay [7] was “inactive” each time. For the same molecule, the Potency result in [16], in assay [8], in [9] and in [10] was “inactive” each time. Further, the molecule was classed as inactive in [4].
`CC1CCCC(=O)C1=O` (stereo not given): the Potency result in assay [2], in assay [3], in assay [12], in assay [5], in assay [6] and in assay [7] was “inactive” each time. In addition, the Potency entry in assay [16], in assay [8], in assay [9], in [10] and in assay [11] was “inactive” in each case. Further, the molecule was called inactive in assay [4].
In the case of `Cc1ccc(N(CCO)CCO)cc1`, the Potency entry in [2], in [3], in assay [12], in assay [5], in assay [6] and in assay [7] was “inactive” throughout. Further, the Potency entry in [10] and in assay [11] was “inactive” each time. Also, in [4], the outcome was inactive. Besides, the Potency was 17.8 µM (active) in [16], 39.9 µM (active) in assay [8] and 31.7 µM (active) in [9].
